Inconclusive results are not listed. Activity calls are given as the source filed them. Rule for the calls, unless noted: active = hit-call score of the fitted dose curve at least 0.9, where 1 is the maximum; inconclusive = response in the unintended direction; inactive = score below 0.9.
What was measured:
[1] = target: Bile acid receptor (Homo sapiens) (UniProt Q96RI1); experiment: OT_FXR_FXRSRC1_0480: Odyssey Thera (OT) 8-hour HEK293T Protein-Complementation Assay for Farnesoid X receptor/SRC-1 Co-activator (AID 2283383)
Chain of Bile acid receptor (Homo sapiens) (Q96RI1 whole entry, looked up, the tested form may be a part): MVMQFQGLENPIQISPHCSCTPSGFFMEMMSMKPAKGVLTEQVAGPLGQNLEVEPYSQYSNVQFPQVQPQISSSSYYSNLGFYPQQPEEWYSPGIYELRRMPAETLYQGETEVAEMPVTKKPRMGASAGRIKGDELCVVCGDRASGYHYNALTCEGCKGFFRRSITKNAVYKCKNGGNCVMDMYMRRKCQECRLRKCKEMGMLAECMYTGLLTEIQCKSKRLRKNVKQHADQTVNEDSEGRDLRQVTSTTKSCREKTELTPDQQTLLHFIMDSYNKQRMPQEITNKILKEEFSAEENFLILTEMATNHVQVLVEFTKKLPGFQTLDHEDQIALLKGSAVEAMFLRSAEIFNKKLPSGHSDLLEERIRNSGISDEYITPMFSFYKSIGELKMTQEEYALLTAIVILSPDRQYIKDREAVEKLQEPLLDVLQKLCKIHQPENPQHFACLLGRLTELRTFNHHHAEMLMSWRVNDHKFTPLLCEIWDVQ
Outline: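 Binding of FXR to coactivator SRC-1 was read as fluorescence from a reconstituted split reporter in HEK293T cells, 8 h after chemical addition. Only increases in signal versus DMSO were fit.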

[2] = target: Bile acid receptor (Homo sapiens) (UniProt Q96RI1); experiment: OT_FXR_FXRSRC1_1440: Odyssey Thera (OT) 24-hour HEK293T Protein-Complementation Assay for Farnesoid X receptor/SRC-1 Co-activator (AID 2283384)
Outline: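 Protein-fragment complementation: FXR and SRC-1 fused to reporter fragments that reassemble on interaction, read by fluorescence intensity. Human HEK293T cells measured 24 h post-dose; positive-direction fit versus DMSO.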

[3] = target: Retinoic acid receptor RXR-alpha (Homo sapiens) (UniProt P19793); experiment: OT_NURR1_NURR1RXRa_0480: Odyssey Thera (OT) 8-hour HEK293T Protein Complementation Assay for Nurr1/retinoid X receptor (RXR) (AID 2283385)
Chain of Retinoic acid receptor RXR-alpha (Homo sapiens) (P19793 whole entry, looked up, the tested form may be a part): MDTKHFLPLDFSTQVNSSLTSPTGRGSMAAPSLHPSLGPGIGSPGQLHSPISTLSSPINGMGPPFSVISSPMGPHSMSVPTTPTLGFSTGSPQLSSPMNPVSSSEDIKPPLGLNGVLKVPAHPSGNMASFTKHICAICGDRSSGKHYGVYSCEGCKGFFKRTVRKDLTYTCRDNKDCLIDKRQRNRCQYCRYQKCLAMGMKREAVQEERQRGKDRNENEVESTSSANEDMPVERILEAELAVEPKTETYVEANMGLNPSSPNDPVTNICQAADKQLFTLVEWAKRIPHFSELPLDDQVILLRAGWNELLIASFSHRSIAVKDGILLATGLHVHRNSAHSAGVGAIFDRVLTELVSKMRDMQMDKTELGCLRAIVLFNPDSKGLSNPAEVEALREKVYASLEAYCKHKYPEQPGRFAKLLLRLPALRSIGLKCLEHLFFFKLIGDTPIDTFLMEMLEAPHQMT
Outline: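 Interaction of Nurr1 with RXRα read as reconstituted reporter fluorescence in a HEK293T fragment-complementation system, 8 h post-treatment; increase over DMSO baseline analysed.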

[4] = target: Retinoic acid receptor RXR-alpha (Homo sapiens) (UniProt P19793); experiment: OT_NURR1_NURR1RXRa_1440: Odyssey Thera (OT) 24-hour HEK293T Protein Complementation Assay for Nurr1/retinoid X receptor (RXR) (AID 2283386)
Outline: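 Gain in fluorescence, fitted relative to DMSO, reflects Nurr1–RXRα association in HEK293T cells after 24 h dosing. Bait and prey are each linked to a reporter-protein fragment that reassembles on interaction.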

[5] = target: Peroxisome proliferator-activated receptor gamma (Homo sapiens) (UniProt P37231); experiment: OT_PPARg_PPARgSRC1_0480: Odyssey Thera (OT) 8-hour Protein-Complementation Assay for Peroxisome Proliferator-activated Receptor Gamma / SRC-1 Co-activator (AID 2283387);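 note: nuclear to cytoplasmic split Venus YFP fluorescence ratio reporting PPARg SRC-1 interaction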
Chain of Peroxisome proliferator-activated receptor gamma (Homo sapiens) (P37231 whole entry, looked up, the tested form may be a part): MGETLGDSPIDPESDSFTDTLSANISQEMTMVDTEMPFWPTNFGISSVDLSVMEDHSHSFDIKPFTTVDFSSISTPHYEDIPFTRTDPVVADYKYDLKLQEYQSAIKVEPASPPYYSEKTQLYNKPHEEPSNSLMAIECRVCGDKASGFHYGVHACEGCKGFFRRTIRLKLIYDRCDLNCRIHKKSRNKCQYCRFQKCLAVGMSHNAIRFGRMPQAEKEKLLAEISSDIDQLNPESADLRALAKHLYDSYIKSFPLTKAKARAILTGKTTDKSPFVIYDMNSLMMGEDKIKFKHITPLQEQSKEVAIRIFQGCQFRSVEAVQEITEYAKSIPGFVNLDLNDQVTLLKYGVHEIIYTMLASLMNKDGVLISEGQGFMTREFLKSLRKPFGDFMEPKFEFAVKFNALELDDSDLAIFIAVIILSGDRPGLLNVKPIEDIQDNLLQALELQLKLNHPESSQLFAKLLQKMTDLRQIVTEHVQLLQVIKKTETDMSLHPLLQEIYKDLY
Outline: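 Protein-fragment complementation of split Venus YFP reports PPARg/SRC-1 interaction in HEK293T (transfected 48 h before treatment), exposed 8 h. Readout: N/C fluorescence ratio at 488 nm from imaging, Draq5 for segmentation, positive fit relative to DMSO.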

[6] = target: Peroxisome proliferator-activated receptor gamma (Homo sapiens) (UniProt P37231); experiment: OT_PPARg_PPARgSRC1_1440: Odyssey Thera (OT) 24-hour Protein-Complementation Assay for Peroxisome Proliferator-activated Receptor Gamma/ SRC-1 Co-activator (AID 2283388);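 note: nuclear to cytoplasmic ratio of reconstituted Venus YFP fluorescence in fixed imaged cells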
Outline: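 Readout: nuclear-to-cytoplasmic 488 nm fluorescence ratio, ≥350 cells per image, 8 images per well, after 24 h compound exposure of HEK293T expressing PPARg/SRC-1 split-YFP fusions. Activity fitted in positive direction against DMSO.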

[7] = CEETOX_H295R_11DCORT: CeeTox H295R High-throughput Steroidogenesis Assay for 11-Deoxycortisol (11DCORT) (AID 2283432; active = hit-call score of the fitted dose curve at least 0.9, where 1 is the maximum; inactive = score below 0.9); conditions: actives raise or lower the signal
Outline: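 Human adrenal H295R cells were prestimulated with 10 uM forskolin for 48 h, then exposed to test chemical (0.1% DMSO final) for 48 h. Medium 11-deoxycortisol was quantified by MTBE extraction and HPLC-MS/MS; bidirectional fitting relative to DMSO.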

[8] = CEETOX_H295R_OHPREG: CeeTox H295R High-throughput Steroidogenesis Assay for OH-Pregnenolone (OHPREG) (AID 2283434; active = hit-call score of the fitted dose curve at least 0.9, where 1 is the maximum; inactive = score below 0.9); conditions: actives raise or lower the signal
Outline: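 H295R, 10 uM forskolin pre-stim 48 h; test chemical 48 h, 0.1% DMSO final. MTBE extraction, reverse-phase C18 HPLC-ESI+ MS/MS of medium. Gain/loss vs DMSO; viability by MTT in same wells.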

[9] = CEETOX_H295R_CORTIC: CeeTox H295R High-throughput Steroidogenesis Assay for Corticosterone (CORTIC) (AID 2283437; active = hit-call score of the fitted dose curve at least 0.9, where 1 is the maximum; inactive = score below 0.9;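 note: corticosterone secreted into medium quantified by mass spectrometry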); conditions: actives raise or lower the signal
Outline: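 48 h forskolin (10 uM) prestim, then 48 h chemical exposure, final DMSO 0.1%. Readout: corticosterone in medium by LC-MS/MS after MTBE extraction. Gain/loss fit vs DMSO; MTT viability in same wells.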

[10] = CEETOX_H295R_CORTISOL: CeeTox H295R High-throughput Steroidogenesis Assay for Cortisol (AID 2283438; active = hit-call score of the fitted dose curve at least 0.9, where 1 is the maximum; inactive = score below 0.9;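 note: cortisol secreted into medium quantified by LC-MS/MS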); conditions: actives raise or lower the signal
Outline: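 Cortisol measured by HPLC-MS/MS after MTBE extraction of medium from H295R cells exposed 48 h to chemical (0.1% DMSO), following 48 h prestimulation with 10 uM forskolin. Viability assessed by MTT in the same wells.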

[11] = target: Estrogen receptor beta (Homo sapiens) (UniProt Q92731); experiment: OT_ER_ERbERb_1440: Odyssey Thera (OT) 24-hour HEK293T Protein-Complementation Assay for Estrogen Receptor-beta/-beta Homodimer (AID 2283380);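 note: scored as signal increase over DMSO baseline for both agonists and antagonists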
Chain of Estrogen receptor beta (Homo sapiens) (Q92731 whole entry, looked up, the tested form may be a part): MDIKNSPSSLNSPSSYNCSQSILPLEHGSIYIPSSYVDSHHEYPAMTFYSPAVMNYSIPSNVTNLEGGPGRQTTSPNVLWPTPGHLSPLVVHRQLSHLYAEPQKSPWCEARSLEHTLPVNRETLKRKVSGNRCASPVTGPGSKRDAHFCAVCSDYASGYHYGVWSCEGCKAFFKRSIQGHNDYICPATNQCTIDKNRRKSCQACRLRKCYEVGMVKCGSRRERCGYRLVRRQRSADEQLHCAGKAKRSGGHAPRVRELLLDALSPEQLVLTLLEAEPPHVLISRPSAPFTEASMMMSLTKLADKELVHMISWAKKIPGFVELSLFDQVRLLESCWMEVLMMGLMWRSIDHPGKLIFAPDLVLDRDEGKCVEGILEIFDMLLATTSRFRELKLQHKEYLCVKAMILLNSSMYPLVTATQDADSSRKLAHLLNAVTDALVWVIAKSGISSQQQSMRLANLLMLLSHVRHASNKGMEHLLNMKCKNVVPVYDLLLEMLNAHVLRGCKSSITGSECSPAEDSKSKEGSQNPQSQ
Outline: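 HEK293T cells stably expressing ER beta LBD (aa 310-547) homodimer fragment-complementation reporter, dosed 24 h. Cells formaldehyde-fixed, Draq5-stained; gain in nuclear (agonist) or nuclear plus cytoplasmic (antagonist) fluorescence versus DMSO read by laser scanning cytometry.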

[12] = target: Estrogen receptor (Homo sapiens) (UniProt P03372); experiment: OT_ERa_GFPERaERE_0480: Odyssey Thera (OT) 8-hour HeLa Transcription Induction Assay for Estrogen Receptor (AID 2283381; active = hit-call score of the fitted dose curve at least 0.9, where 1 is the maximum; inactive = score below 0.9)
Chain of Estrogen receptor (Homo sapiens) (P03372 whole entry, looked up): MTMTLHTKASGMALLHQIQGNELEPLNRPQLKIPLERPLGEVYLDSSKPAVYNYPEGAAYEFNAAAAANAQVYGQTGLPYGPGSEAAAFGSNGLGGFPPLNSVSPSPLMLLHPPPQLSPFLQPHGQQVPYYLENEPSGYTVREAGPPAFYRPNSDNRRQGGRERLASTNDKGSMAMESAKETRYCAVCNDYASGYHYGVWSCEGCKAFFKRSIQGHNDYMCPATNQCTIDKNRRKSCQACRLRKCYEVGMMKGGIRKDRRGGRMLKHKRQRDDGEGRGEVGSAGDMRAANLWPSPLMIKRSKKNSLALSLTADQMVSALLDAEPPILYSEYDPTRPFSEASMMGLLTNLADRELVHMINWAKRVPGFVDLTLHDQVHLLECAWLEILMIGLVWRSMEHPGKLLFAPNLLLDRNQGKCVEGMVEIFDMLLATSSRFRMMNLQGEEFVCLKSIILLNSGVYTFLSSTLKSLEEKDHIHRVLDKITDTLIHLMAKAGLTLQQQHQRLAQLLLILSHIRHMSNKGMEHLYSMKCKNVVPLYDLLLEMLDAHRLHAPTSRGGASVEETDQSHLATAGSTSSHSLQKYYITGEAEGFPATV
Outline: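 Fluorescence microscopy with high-content image analysis measures ERE-driven GFP induction in HeLa cells at 8 h post-dose. Increases fitted against DMSO baseline.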

[13] = target: Estrogen receptor (Homo sapiens) (UniProt P03372); experiment: OT_ERa_GFPERaERE_0120: Odyssey Thera (OT) 2-hour HeLa Transcription Induction Assay for Estrogen Receptor (AID 2283382)
Outline: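 Fluorescence-microscopy images of the GFP-ERα/ERE reporter, scored by high-content image algorithms, give the readout. HeLa exposure lasted 2 h, and only signal increase over DMSO was fitted.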

Measured: AC50

CCCCC1CCC(O)CC1 (stereo unspecified)
inactive: [1] | [2] | [3] | [4] | [5] | [6]

Cc1ccc(S(N)(=O)=O)cc1
inactive: [1] | [6]

CCOC(=O)C1OC1c1ccccc1 (stereo unspecified)
inactive: [3] | [4] | [6]

CC(C)CCOC(=O)c1ccccc1
inactive: [1] | [4] | [6]

CCCCCC(=O)CC
inactive: [3] | [4] | [6]

CCc1cc(C(C)(C)C)c(O)c(C(C)(C)C)c1
active: [1] 33.6 µM | [3] 83.8 µM | [4] 86.2 µM
inactive: [2] | [5] | [6] | [7] | [8] | [9] | [10]

COCCOCCOCCO
inactive: [3] | [4]

C=C1C[C@]23C[C@@]1(O)CC[C@H]2[C@@]12C=C[C@H](O)[C@@](C)(C(=O)O1)[C@H]2[C@@H]3C(=O)O
inactive: [1] | [4] | [5] | [6]

CC1(C)C(=O)N(Cl)C(=O)N1Br
inactive: [5] | [6] | [7] | [9] | [10]

Oc1ccc2cc(SSc3ccc4cc(O)ccc4c3)ccc2c1
active: [2] 75.3 µM | [3] 78.7 µM | [4] 19.7 µM
inactive: [6]

O=C(O)c1ccc(O)cc1
inactive: [2] | [4] | [6]

CC(C)CCCCCCCCCCCCCCC(=O)O
inactive: [11] | [6]

CCCOCCO
inactive: [2] | [4] | [5] | [6]

CCCC(C)=O
inactive: [1] | [2] | [3] | [4] | [5] | [6]

O=CCc1ccccc1
inactive: [4] | [5] | [6]
active: [1] 30.1 µM | [3] 19.1 µM

CCCCCCCCCCCCCCN(CCO)CCO
inactive: [5] | [6]

CS(C)=O
inactive: [2] | [3] | [4] | [5] | [6]

CCNCCO
inactive: [2] | [4] | [6]

O=C1OC(=O)c2c(Cl)c(Cl)c(Cl)c(Cl)c21
inactive: [1] | [3] | [5] | [6]

O=C(O)CCCCCCCCC(=O)O
inactive: [3] | [4] | [6]

OCCc1ccccc1
inactive: [2] | [4] | [6]

CC(C)CC(C)CC(O)CC(C)C (stereo unspecified)
inactive: [1] | [2] | [4] | [5] | [6]

OCC(O)c1ccccc1 (stereo unspecified)
inactive: [12] | [13] | [3] | [4]

— PubChem BioAssay (EPA / NIEHS)
